Measurements as given in PubChem BioAssay (NCI).
Compounds without any hit were thinned out: in the full panel of roughly 79,000, 15% have a hit. Unmarked numbers belong to inactive results. Active and inactive are the calls of the source. Cut-off read from the data, not from the text of the source: active = growth inhibition above about 70%; inactive = the rest.

Experiments:
[1] = NCI Yeast Anticancer Drug Screen. Data for the rad52 strain (AID 147);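 note: 0% = growth of vehicle-treated control cultures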; details: S. cerevisiae rad52 mutant growth inhibition, active compounds read high
How it was run: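 Screen used a yeast mutant impaired in DNA repair. After compound exposure, growth was measured. Values reflect inhibition compared with vehicle-treated cells.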

[2] = NCI Yeast Anticancer Drug Screen. Data for the wt1 strain (AID 149);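 note: 0% = growth of vehicle-treated wt1 cultures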; details: S. cerevisiae wt1 strain (SPY 50644) growth inhibition, active compounds read high
How it was run: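 Compounds are added to wt1 yeast cultures. Growth is then measured. Inhibition is expressed relative to vehicle-treated controls.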

[3] = NCI Yeast Anticancer Drug Screen. Data for the rad50EPP+ strain (AID 151);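 note: 0% = growth of vehicle-treated control cultures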; details: S. cerevisiae rad50 mutant strain, active compounds read high
How it was run: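 Exposing the rad50EPP+ strain to each compound, growth was compared with vehicle-only cultures to give inhibition.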

[4] = NCI Yeast Anticancer Drug Screen. Data for the mgt1 strain (AID 153); details: S. cerevisiae mgt1 mutant growth inhibition, active compounds read high
How it was run: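 Genetically defined yeast (mgt1) treated with compound; inhibition of growth expressed against vehicle-treated controls.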

[5] = NCI Yeast Anticancer Drug Screen. Data for the rad50 strain (AID 155);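 note: 0% = growth of vehicle-only cultures of the same strain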; details: S. cerevisiae rad50 strain growth inhibition, active compounds read high
How it was run: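 Inhibition values express reduced yeast growth in compound-treated cultures relative to vehicle-treated controls.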

[6] = NCI Yeast Anticancer Drug Screen. Data for the mec2-1 strain (AID 157); details: S. cerevisiae mec2-1 strain, active compounds read high
How it was run: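 Readout is yeast growth inhibition, normalised to vehicle-treated controls, in the mec2-1 strain exposed to compound.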

[7] = NCI Yeast Anticancer Drug Screen. Data for the rad14 strain (AID 159);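 note: 0% = growth of vehicle-treated control cultures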; details: S. cerevisiae rad14 strain growth inhibition, active compounds read high
How it was run: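 A mutant yeast strain defective in DNA damage repair is treated with compound; inhibition of its growth is scored against untreated, vehicle-exposed cultures.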

[8] = NCI Yeast Anticancer Drug Screen. Data for the sgs1 mgt1 strain (AID 161);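 note: 0% = growth of cultures given vehicle only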; details: S. cerevisiae sgs1 mgt1 strain, active compounds read high
How it was run: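 Yeast cells carrying a defined DNA-repair defect were exposed to test compounds. Growth inhibition was measured relative to vehicle-treated controls.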

[9] = NCI Yeast Anticancer Drug Screen. Data for the CLN2oe strain (AID 163);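 note: 0% = growth of vehicle-only control cultures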; details: S. cerevisiae CLN2oe strain, active compounds read high
How it was run: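 Values reflect how much compound exposure reduced yeast growth, referenced to vehicle-exposed cells. Assay organism is a strain with a defined genetic change affecting cell-cycle control.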

[10] = NCI Yeast Anticancer Drug Screen. Data for the cln2 rad14 strain (AID 165);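 note: 0% = growth equal to vehicle treated cultures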; details: S. cerevisiae cln2 rad14 strain, active compounds read high
How it was run: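 Relative to vehicle controls, growth inhibition of compound-treated cln2 rad14 yeast was recorded.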

[11] = NCI Yeast Anticancer Drug Screen. Data for the bub3 strain (AID 167); details: S. cerevisiae bub3 mutant strain, active compounds read high
How it was run: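 Steps: expose the mutant yeast strain to compound; grow alongside vehicle-treated cultures; measure growth; express inhibition against the vehicle cultures.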

[12] = NCI Yeast Anticancer Drug Screen. Data for the wt2 strain (AID 169);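 note: 0% = growth of vehicle-treated yeast cultures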; details: S. cerevisiae wt2 strain growth inhibition, active compounds read high
How it was run: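 Values express reduction in yeast growth under compound treatment, referenced to vehicle-treated cells.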

[13] = NCI Yeast Anticancer Drug Screen. Data for the mlh1 strain (AID 171);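 note: 0% = growth of vehicle-treated control cultures of the same strain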; details: S. cerevisiae mlh1 strain growth inhibition, active compounds read high
How it was run: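 Steps: expose the defined-mutant yeast strain to compound; expose a parallel culture to vehicle; measure growth; express compound effect as inhibition relative to the vehicle culture.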

[14] = NCI Yeast Anticancer Drug Screen. Data for the sgs1 strain (AID 173);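 note: 0% = growth of vehicle-only control cultures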; details: S. cerevisiae sgs1 mutant, active compounds read high
How it was run: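 Treat defined-mutant yeast with compound; measure growth; calculate inhibition relative to vehicle-treated cells.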

[15] = NCI Yeast Anticancer Drug Screen. Data for the mlh1 rad18 strain (AID 175); details: S. cerevisiae mlh1 rad18 strain growth inhibition, active compounds read high
How it was run: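 Test agents were incubated with a yeast strain of defined genotype (DNA damage repair defect). Inhibition of growth was derived by comparison with vehicle-exposed cultures.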

[16] = NCI Yeast Anticancer Drug Screen. Data for the rad18 strain (AID 177); details: S. cerevisiae rad18 mutant growth inhibition, active compounds read high
How it was run: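 A genetically defined yeast mutant impaired in DNA damage repair was treated with test compounds, then its growth was measured against cultures receiving vehicle alone.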

[17] = at 5.0 µM (retest, dose inferred, filed as 0.5)
[18] = at 50.0 µM (retest, dose inferred, filed as 5.0)

CC1OC(O[C@H]2/C=C/C=C/C=C/C=C/C=C/C=C/C=C/[C@H](C)[C@@H](O)[C@@H](C)[C@H](C)OC(=O)C[C@H](O)C[C@H](O)CC[C@@H](O)[C@H](O)C[C@H](O)C[C@]3(O)C[C@H](O)[C@@H](C(=O)O)[C@H](C2)O3)C(O)C(N)C1O (stereo partly specified)
growth inhibition ([1]; at 1.2 µM): 2%
growth inhibition ([1]; at 3.7 µM): 45%
growth inhibition ([1]; at 11.0 µM): 98% (active)
growth inhibition ([1]; at 33.0 µM): 98% (active)
growth inhibition ([1]; at 100.0 µM): 98% (active)
growth inhibition ([2]; at 1.2 µM): 2%
growth inhibition ([2]; at 3.7 µM): 13%
growth inhibition ([2]; at 11.0 µM): 98% (active)
growth inhibition ([2]; at 33.0 µM): 98% (active)
growth inhibition ([2]; at 100.0 µM): 98% (active)
growth inhibition ([3]; at 1.2 µM): 25%
growth inhibition ([3]; at 3.7 µM): 97% (active)
growth inhibition ([3]; at 11.0 µM): 99% (active)
growth inhibition ([3]; at 33.0 µM): 99% (active)
growth inhibition ([3]; at 100.0 µM): 98% (active)
growth inhibition ([4]; at 1.2 µM): 17%
growth inhibition ([4]; at 3.7 µM): 57%
growth inhibition ([4]; at 11.0 µM): 98% (active)
growth inhibition ([4]; at 33.0 µM): 99% (active)
growth inhibition ([4]; at 100.0 µM): 98% (active)
growth inhibition ([5]; at 1.2 µM): 19%
growth inhibition ([5]; at 3.7 µM): 61%
growth inhibition [5, 17]: 18%
growth inhibition ([5]; at 11.0 µM): 98% (active)
growth inhibition ([5]; at 33.0 µM): 98% (active)
growth inhibition [5, 18]: 99% (active)
growth inhibition ([5]; at 50.0 µM): 99.1% (active)
growth inhibition ([5]; at 100.0 µM): 97% (active)
growth inhibition ([6]; at 1.2 µM): -2%
growth inhibition ([6]; at 3.7 µM): 28%
growth inhibition [6, 17]: 32%
growth inhibition ([6]; at 11.0 µM): 98% (active)
growth inhibition ([6]; at 33.0 µM): 98% (active)
growth inhibition [6, 18]: 99% (active)
growth inhibition ([6]; at 50.0 µM): 99.4% (active)
growth inhibition ([6]; at 100.0 µM): 98% (active)
growth inhibition ([7]; at 1.2 µM): 2%
growth inhibition ([7]; at 3.7 µM): 23%
growth inhibition ([7]; at 11.0 µM): 95% (active)
growth inhibition ([7]; at 33.0 µM): 97% (active)
growth inhibition ([7]; at 100.0 µM): 98% (active)
growth inhibition [8, 17]: 25%
growth inhibition [8, 18]: 99% (active)
growth inhibition ([8]; at 50.0 µM): 99.2% (active)
growth inhibition ([9]; at 1.2 µM): 2%
growth inhibition ([9]; at 3.7 µM): 23%
growth inhibition ([9]; at 11.0 µM): 98% (active)
growth inhibition ([9]; at 33.0 µM): 98% (active)
growth inhibition ([9]; at 100.0 µM): 98% (active)
growth inhibition [10, 17]: 50%
growth inhibition [10, 18]: 99% (active)
growth inhibition ([10]; at 50.0 µM): 99.1% (active)
growth inhibition ([11]; at 1.2 µM): -19%
growth inhibition ([11]; at 3.7 µM): 19%
growth inhibition [11, 17]: 14%
growth inhibition ([11]; at 11.0 µM): 98% (active)
growth inhibition ([11]; at 33.0 µM): 98% (active)
growth inhibition [11, 18]: 99% (active)
growth inhibition ([11]; at 50.0 µM): 98.8% (active)
growth inhibition ([11]; at 100.0 µM): 98% (active)
growth inhibition ([12]; at 1.2 µM): -65%
growth inhibition ([12]; at 3.7 µM): -3%
growth inhibition ([12]; at 11.0 µM): 96% (active)
growth inhibition ([12]; at 33.0 µM): 98% (active)
growth inhibition ([12]; at 100.0 µM): 98% (active)
growth inhibition ([13]; at 1.2 µM): 7%
growth inhibition ([13]; at 3.7 µM): 78% (active)
growth inhibition ([13]; at 11.0 µM): 98% (active)
growth inhibition ([13]; at 33.0 µM): 98% (active)
growth inhibition ([13]; at 100.0 µM): 98% (active)
growth inhibition ([14]; at 1.2 µM): 10%
growth inhibition ([14]; at 3.7 µM): 50%
growth inhibition ([14]; at 11.0 µM): 99% (active)
growth inhibition ([14]; at 33.0 µM): 99% (active)
growth inhibition ([14]; at 100.0 µM): 99% (active)
growth inhibition [15, 17]: 47%
growth inhibition [15, 18]: 99% (active)
growth inhibition ([15]; at 50.0 µM): 98.7% (active)
growth inhibition ([16]; at 1.2 µM): -20%
growth inhibition ([16]; at 3.7 µM): 35%
growth inhibition ([16]; at 11.0 µM): 97% (active)
growth inhibition ([16]; at 33.0 µM): 98% (active)
growth inhibition ([16]; at 100.0 µM): 97% (active)

Cc1ccc(NCCNCCO)c2c(=O)c3cc(O)ccc3sc12
growth inhibition ([1]; at 1.2 µM): -5%
growth inhibition ([1]; at 3.7 µM): 12%
growth inhibition ([1]; at 11.0 µM): 30%
growth inhibition ([1]; at 33.0 µM): 90% (active)
growth inhibition ([1]; at 100.0 µM): 93% (active)
growth inhibition ([2]; at 1.2 µM): 10%
growth inhibition ([2]; at 3.7 µM): -9%
growth inhibition ([2]; at 11.0 µM): -5%
growth inhibition ([2]; at 33.0 µM): -1%
growth inhibition ([2]; at 100.0 µM): 18%
growth inhibition ([3]; at 1.2 µM): 12%
growth inhibition ([3]; at 3.7 µM): 22%
growth inhibition ([3]; at 11.0 µM): 25%
growth inhibition ([3]; at 33.0 µM): 36%
growth inhibition ([3]; at 100.0 µM): 51%
growth inhibition ([4]; at 1.2 µM): -10%
growth inhibition ([4]; at 3.7 µM): 1%
growth inhibition ([4]; at 11.0 µM): -11%
growth inhibition ([4]; at 33.0 µM): -1%
growth inhibition ([4]; at 100.0 µM): 90% (active)
growth inhibition ([5]; at 1.2 µM): 4%
growth inhibition ([5]; at 3.7 µM): 4%
growth inhibition [5, 17]: 49%
growth inhibition ([5]; at 11.0 µM): 28%
growth inhibition ([5]; at 33.0 µM): 93% (active)
growth inhibition [5, 18]: 99% (active)
growth inhibition ([5]; at 50.0 µM): 80.8% (active)
growth inhibition ([5]; at 100.0 µM): 95% (active)
growth inhibition ([6]; at 1.2 µM): 5%
growth inhibition ([6]; at 3.7 µM): -13%
growth inhibition [6, 17]: 21%
growth inhibition ([6]; at 11.0 µM): -11%
growth inhibition ([6]; at 33.0 µM): -10%
growth inhibition [6, 18]: 99% (active)
growth inhibition ([6]; at 50.0 µM): 71.8% (active)
growth inhibition ([6]; at 100.0 µM): 58%
growth inhibition ([7]; at 1.2 µM): -18%
growth inhibition ([7]; at 3.7 µM): -4%
growth inhibition ([7]; at 11.0 µM): -2%
growth inhibition ([7]; at 33.0 µM): 0%
growth inhibition ([7]; at 100.0 µM): 97% (active)
growth inhibition [8, 17]: 8%
growth inhibition [8, 18]: 99% (active)
growth inhibition ([8]; at 50.0 µM): 89.2% (active)
growth inhibition ([9]; at 1.2 µM): 6%
growth inhibition ([9]; at 3.7 µM): 14%
growth inhibition ([9]; at 11.0 µM): 24%
growth inhibition ([9]; at 33.0 µM): 23%
growth inhibition ([9]; at 100.0 µM): 96% (active)
growth inhibition [10, 17]: 17%
growth inhibition [10, 18]: 100% (active)
growth inhibition ([10]; at 50.0 µM): 88.9% (active)
growth inhibition ([11]; at 1.2 µM): -24%
growth inhibition ([11]; at 3.7 µM): 0%
growth inhibition [11, 17]: 18%
growth inhibition ([11]; at 11.0 µM): 0%
growth inhibition ([11]; at 33.0 µM): -2%
growth inhibition [11, 18]: 99% (active)
growth inhibition ([11]; at 50.0 µM): 89.2% (active)
growth inhibition ([11]; at 100.0 µM): 96% (active)
growth inhibition ([12]; at 1.2 µM): 10%
growth inhibition ([12]; at 3.7 µM): 3%
growth inhibition ([12]; at 11.0 µM): 4%
growth inhibition ([12]; at 33.0 µM): 63%
growth inhibition ([12]; at 100.0 µM): 24%
growth inhibition ([13]; at 1.2 µM): -20%
growth inhibition ([13]; at 3.7 µM): -8%
growth inhibition ([13]; at 11.0 µM): -18%
growth inhibition ([13]; at 33.0 µM): -10%
growth inhibition ([13]; at 100.0 µM): 93% (active)
growth inhibition ([14]; at 1.2 µM): 15%
growth inhibition ([14]; at 3.7 µM): 35%
growth inhibition ([14]; at 11.0 µM): 43%
growth inhibition ([14]; at 33.0 µM): 48%
growth inhibition ([14]; at 100.0 µM): 91% (active)
growth inhibition [15, 17]: 13%
growth inhibition [15, 18]: 99% (active)
growth inhibition ([15]; at 50.0 µM): 81.7% (active)
growth inhibition ([16]; at 1.2 µM): -35%
growth inhibition ([16]; at 3.7 µM): -30%
growth inhibition ([16]; at 11.0 µM): -27%
growth inhibition ([16]; at 33.0 µM): -5%
growth inhibition ([16]; at 100.0 µM): 93% (active)
